Source: PubChem
Sampled rows, rich in hits. Any-hit rate of the full collection: about 1.4%.
Mtb MenB inh = blocks the Mycobacterium tuberculosis MenB enzyme | AID 540299 | 100,000 compounds, 0.43% hits | P9WNP5 | inhibition, % (concentration not given with the values) | MenB enzyme assay, absorbance read-out; in the data active = inhibition above about 21%, passing the limit was not always enough
Target sequence (P9WNP5 whole entry, looked up): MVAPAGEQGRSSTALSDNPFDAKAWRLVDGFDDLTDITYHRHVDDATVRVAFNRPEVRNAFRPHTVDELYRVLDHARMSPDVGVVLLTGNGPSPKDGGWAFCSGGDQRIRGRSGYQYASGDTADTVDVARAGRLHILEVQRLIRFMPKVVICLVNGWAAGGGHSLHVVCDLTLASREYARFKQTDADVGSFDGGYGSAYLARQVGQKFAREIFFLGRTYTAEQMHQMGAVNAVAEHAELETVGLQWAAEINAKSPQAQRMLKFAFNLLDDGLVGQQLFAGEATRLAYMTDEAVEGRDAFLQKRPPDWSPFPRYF
MbtI inh = MbtI salicylate synthase inhibition | AID 493033 | inhibition, % (no concentration beside the values) | purified MbtI enzyme, fluorescence intensity read-out | 100,000 compounds, 0.89% hits; in the data active = inhibition mostly above about 56%, no sharp cut-off; inactive = mostly below about 77%
PV pol inh = poliovirus RNA polymerase inhibition; % elongation, % (compound at 16.7 µg/mL); 150,000 compounds, 0.66% hits; poliovirus polymerase elongation, fluorescence polarization; hits give low values; P03300; in the data active = % elongation below about 90%
AID504770 = E. coli YBA685 growth inhibition, screen for V. cholerae RctB inhibitors; E. coli YBA685 rctB-dependent plasmid, OD600 growth, 3 h; hits give low values; z-score (concentration not given with the values); 130,000 compounds, 0.27% hits; AID 504770; in the data active = z-score below about -2, passing the limit was not always enough
The depositor's hits bear a star; . = no result shown; ! = a repeat was not active.

SMILES	Mtb MenB inh	MbtI inh	PV pol inh	AID504770
COC(=O)c1c(-c2cccs2)csc1NC(=O)c1ccc(C)cc1	.	.	76*	.
O=S(=O)(Cc1nc2ccccc2[nH]1)c1ccccc1	.	0	100	0.25
Cc1ccc(S(=O)(=O)NCC(Sc2nnc(-c3cccs3)n2C2CC2)c2ccccc2)cc1 (stereo unspecified)	-30	-2	107	1.1
Cc1nc(Cc2nnc(SCc3cc(=O)oc4cc(C)c(C)cc34)o2)cs1	-30	53	-2.0*	-0.6
COC(=O)C1C(=O)CC(=O)CC1c1ccco1 (stereo unspecified)	40*	1	100	1.2
O=C1CN=C(Nc2ccccc2Cl)N1Cc1ccccc1	-22	-5	103	1.7
CCCCCCC1CCC/C1=N\NC(N)=O (stereo unspecified)	-27	-6	98	-0.65
CN(C)c1nc(-c2ccccc2)[n+](C)s1	-25	32	102	-4*!
Cc1cccc(-n2c(-c3ccco3)nc3ccccc3c2=O)c1	-5	59*	104	-0.3
CSc1s[nH]c(=O)c1C#N	9	.	86*	-1
COC(=O)C1=C(N)OC2=C(C(=O)CCC2)C1c1ccc(OC)cc1 (stereo unspecified)	37*	4	101	1.6
N#CC(C#N)=Cc1c(Cl)nc2sccn12	-105	-8	67*	-1.4
CCc1nnc(Cn2nnc3c(=O)[nH]c(C(=O)Nc4ccc(C)cc4)nc32)s1	-89	16	86*	-0.5
COC(=O)C(C)Sc1nnc(Cc2cc(=O)[nH]c(=O)[nH]2)n1-c1cccc(C)c1 (stereo unspecified)	-50	-2	102	-0.25
Cc1nc(CSc2nnc(Cc3cccc4ccccc34)n2N)cs1	-28	57*	100	-3.8
CN(C)CCC(=O)c1ccc(Br)cc1	-6	69*	102	-0.8
NC(=O)CC1C=CS(=O)(=O)C1 (stereo unspecified)	.	-8	104	-0.3
CS(=O)(=O)CS(=O)(=O)NCc1cccs1	.	.	.	0.2
COC(=C(C#N)C#N)c1c(-c2c(Cl)cccc2Cl)noc1C	-10	-27	102	-0.7
CC1CC(C)CN(C(=O)c2cc3ccc4cccnc4c3[nH]2)C1 (stereo unspecified)	-30	-31	105	-0.6
O=C(CC(NC(c1ccccc1)c1ccccc1)C(=O)O)c1ccc(Cl)cc1 (stereo unspecified)	72*	.	98	-1.1
O=C(O)c1cc(-c2ccc(F)cc2)on1	47*	.	98	-0.8
CC(C)(C)c1ccc(C(=O)Nc2c(C(=O)c3ccc(F)cc3)oc3ccccc23)cc1	.	.	107	.
S=c1nc(-c2cccs2)[nH][nH]1	-58	123	69*	-0.25
Cc1cccc(OCCCC(=O)O)c1	.	-1	101	1.1
SMILES	Mtb MenB inh	MbtI inh	PV pol inh	AID504770
O=C(Cn1cnc2c(nc3n2CCCCC3)c1=O)NC1CCCCCC1	-18	7	102	-2.1*
CC1CCN(c2ncccc2C(=O)NC2CCCCC2)CC1	-11	7	105	-0.1
CC1CCCN(S(=O)(=O)c2ccc3[nH]c(=O)cc(C(=O)O)c3c2)C1 (stereo unspecified)	.	-14	.	-0.1
Cc1ccc(S(=O)(=O)/N=C2\C=C(Sc3ncn[nH]3)C(=O)c3ccccc32)cc1	-58	86*	102	1.5
O=c1[nH]c(=O)n(S(=O)(=O)c2ccc(F)cc2)cc1F	-70	-34	94	0.2
O=C(CN1C(=O)NC(Cc2c[nH]c3ccccc23)C1=O)c1ccc(F)cc1 (stereo unspecified)	-29	-13	106	-1
O=C(NC1CCCC1)c1ccc(-n2cnc3cccnc32)cc1	-11	-6	103	0.65
Cc1cc(C)c(CO)c(C)c1CO	-26	4	102	1.4
CN(C)S(=O)(=O)c1ccc2oc(=S)[nH]c2c1	-30	77	88*	1.3
CC(=O)Oc1c(Br)cc2oc(=O)sc2c1Br	-65	91*	99	0.5
Cc1cc(C)c(C)c(S(=O)O)c1C	-36	3	83*	-0.3
CC(C)(C)c1ccc(-c2cc3ncc(-c4ccccc4)c(N)n3n2)cc1	-11	19	97	-2.3*
O=C(Oc1ccccc1C(=S)N1CCOCC1)c1ccccc1	-38	27	104	0.3
O=C(Nc1ccccc1C(=O)O)c1cccs1	27	89*	98	-0.4
O=C(c1ccc(NS(=O)C23CC4CC(CC(C4)C2)C3)cc1)N1CCCC1 (stereo unspecified)	-12	1	98	0.3
CC(C)n1nc(C(=O)N2CCC(=O)CC2)c2ccccc2c1=O	-10	20	104	0.25
CCOC(=O)Cc1ccc(NC(=O)C(F)(F)C(F)F)cc1	-26	-15	103	-0.65
Cc1cc(C)n(C(C)CC(=O)NCc2cccs2)n1 (stereo unspecified)	-22	-12	100	-0.1
CSc1scc2c1C(=O)/C(=C/N(C)C)CC2	-25	21	63*	0.25
CN(Cc1nc2ccccc2c(=O)[nH]1)C(=O)COc1ccc2c(c1)CCC2	-35	-12	55*	1.5
CCOC(=O)C(C#N)=C1C2CC3CC(C2)CC1C3	.	.	.	-0.15
Cc1cccc(NC2=NCC(=O)N2Cc2ccccc2)c1	-16	-9	87*	0.6
O=c1c2ccccc2n2c(=S)[nH]nc2n1-c1ccccc1	-26	94*	89*	-0.85
CCOCCCNC(=O)CCC(=O)NNc1nc2ccccc2c2nc(C)nn12	.	.	36*	.
CC(=O)c1ccc(NC(=O)C2=CC(c3ccc4c(c3)OCO4)=NS(=O)(=O)N2C)cc1	.	.	108	.
SMILES	Mtb MenB inh	MbtI inh	PV pol inh	AID504770
COC(=O)C1=NOC2C(=O)N(c3ccccc3)C(=O)C12 (stereo unspecified)	.	-3	.	-1.4
CSc1nn(C)c2cnn(C)c(=O)c12	-2	71	55*	-0.8
CCN(CC)C(=O)CSc1nnc(-c2ccco2)n1CC1CCCO1 (stereo unspecified)	-21	6	99	0.45
Nn1cnn(CC(=O)Nc2nccs2)c1=S	-17	.	74*	1.6
O=c1[nH]c(SC2Cc3ccccc3C2O)nc2c1cnn2-c1ccccc1 (stereo unspecified)	-4	-1	102	-0.45
Cc1nn(-c2ccccc2)cc1/C=N/n1c(-c2ccncc2)n[nH]c1=S	-18	51*	103	-0.45
O=C1c2ccccc2C(=O)c2c1oc1c3c(ccc21)OCN(C1CCCC1)C3	5	0	83*	-0.4
COC(=O)c1c(NC(=O)CSc2nc(-c3ccco3)cc(C(F)(F)F)n2)sc2c1CCCC2	-5	57*	99	0.1
Cc1ccccc1N=Cc1sc2ccccc2c1O	-16	-4	75	0.9
CC(=O)N(Cc1ccccc1)Cc1cc2cc(C)ccc2n2nnnc12	13	-3	101	-0.1
COC(=O)CN(C)c1nnc(N)s1	-5	96*	91	-0.75
O=C(O)C1Nc2c(I)cccc2C2C=CCC12 (stereo unspecified)	-17	103*	93	-0.7
CCn1c(SCC(=O)Nc2ccccc2)nnc1-c1c[nH]c2ccccc12	.	.	.	-0.4
O=C1c2ccccc2C(=O)c2c1ccc(O)c2O	3	0	98	0.5
NC(=O)CSc1nc2ccc(Cl)cc2[nH]1	-3	5	105	-0.5
